Experimental data as given in PubChem BioAssay (NCI).
The panel holds about 83,000 compounds, 20% with a hit somewhere; the sample as a whole holds those more often.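 48-hour exposure, single concentration, 96-well plates; percent growth endpoint where 0 means no net growth. Active: below 10.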 The source made the active and inactive calls.

Assays:
Experiment in all cases: NCI-60 one-dose screen, 48 h (100 = growth as untreated, 0 = no growth, -100 = all killed)
HCT-15 colon = conditions: 10 µM unless noted
HT29 colon = conditions: 10 µM unless noted
SNB-75 CNS = conditions: 10 µM unless noted
SNB-19 CNS = conditions: 10 µM unless noted
U251 CNS = conditions: 10 µM unless noted
PC-3 prostate = conditions: 10 µM unless noted
SK-MEL-5 melanoma = conditions: 10 µM unless noted
UACC-62 melanoma = conditions: 10 µM unless noted
SK-MEL-28 melanoma = conditions: 10 µM unless noted
SK-MEL-2 melanoma = conditions: 10 µM unless noted
EKVX NSCLC = conditions: 10 µM unless noted
SN12C renal = conditions: 10 µM unless noted
UO-31 renal = conditions: 10 µM unless noted
TK-10 renal = conditions: 10 µM unless noted
CAKI-1 renal = conditions: 10 µM unless noted
A498 renal = conditions: 10 µM unless noted
CCRF-CEM leukemia = conditions: 10 µM unless noted
MOLT-4 leukemia = conditions: 10 µM unless noted
ACHN renal = conditions: 10 µM unless noted
LOX IMVI melanoma = conditions: 10 µM

Measured: growth

Cc1c(C(=O)NNC(=O)c2ccc(Cl)cc2)nnn1-c1ccc(Cl)cc1
inactive: HCT-15 colon 93.5% | HT29 colon 92.3% | SNB-75 CNS 83.6% | SNB-19 CNS 95.1% | U251 CNS 99.8% | PC-3 prostate 95.4% | SK-MEL-5 melanoma 99.5% | UACC-62 melanoma 86.1% | SK-MEL-28 melanoma 94% | SK-MEL-2 melanoma 106% | EKVX NSCLC 91.5% | SN12C renal 94.7% | UO-31 renal 74.1% | TK-10 renal 96.1% | CAKI-1 renal 87.2% | A498 renal 105% | CCRF-CEM leukemia 88.4% | MOLT-4 leukemia 85.4%

CSc1ccc(NC(=O)c2ccc3nnn(/C(C#N)=C/c4ccccn4)c3c2)cc1
inactive: SNB-75 CNS 63.2% | A498 renal 45.1%
active: HCT-15 colon -66.3% | HT29 colon -89.2% | SNB-19 CNS -73.1% | U251 CNS -81.6% | PC-3 prostate -20.1% | SK-MEL-5 melanoma -99.7% | UACC-62 melanoma -65.9% | SK-MEL-28 melanoma -72.6% | SK-MEL-2 melanoma -96.3% | EKVX NSCLC -99.6% | SN12C renal -99.9% | UO-31 renal -100% | ACHN renal -100% | CAKI-1 renal -93.5% | CCRF-CEM leukemia 6.95% | MOLT-4 leukemia 6.04%

Cc1c(C(=O)NNC(=O)c2ccc(Cl)cc2)nnn1-c1ccc(Br)cc1
inactive: HCT-15 colon 98.3% | HT29 colon 96.4% | SNB-75 CNS 90.6% | SNB-19 CNS 97% | U251 CNS 112% | PC-3 prostate 99.9% | SK-MEL-5 melanoma 97.7% | UACC-62 melanoma 90.5% | SK-MEL-28 melanoma 95.7% | SK-MEL-2 melanoma 107% | EKVX NSCLC 99.4% | SN12C renal 102% | UO-31 renal 75.9% | TK-10 renal 95.4% | A498 renal 139% | CCRF-CEM leukemia 90.3% | MOLT-4 leukemia 85.4%

Cn1cc(-c2nnc(N)nc2-c2c[nH]c3ccccc23)c2cccnc21
inactive: HCT-15 colon 28.9% | HT29 colon 17.2% | SNB-75 CNS 28.5% | SNB-19 CNS 51.6% | U251 CNS 41.6% | PC-3 prostate 57.8% | SK-MEL-5 melanoma 24.4% | UACC-62 melanoma 33.9% | SK-MEL-28 melanoma 55% | SK-MEL-2 melanoma 24.3% | EKVX NSCLC 62.3% | SN12C renal 50.6% | UO-31 renal 48% | ACHN renal 56.9% | CAKI-1 renal 43.2% | A498 renal 86.4% | CCRF-CEM leukemia 34.6% | MOLT-4 leukemia 26.7%

C=C1CC[C@@H]2[C@]3(C)COC(c4cn(-c5ccccc5)nc4-c4cccc([N+](=O)[O-])c4)O[C@@H]3CC[C@@]2(C)[C@@H]1C/C=C1/C(=O)OC[C@H]1O (some centres undefined)
inactive: SNB-75 CNS 109% | SNB-19 CNS 23.5% | PC-3 prostate 16.5% | UO-31 renal 12.2% | CAKI-1 renal 38.7% | A498 renal 105%
active: HCT-15 colon -74.2% | HT29 colon -59.7% | U251 CNS -73.9% | SK-MEL-5 melanoma -99.6% | UACC-62 melanoma -71.7% | SK-MEL-28 melanoma -47.9% | SK-MEL-2 melanoma -45.2% | EKVX NSCLC -0.625% | SN12C renal 3.71% | ACHN renal -74.5% | CCRF-CEM leukemia -1.81% | MOLT-4 leukemia -3.81%

COc1ccc(C2=NN(c3ccccc3)C(c3ccc(OC)c(OCc4ccccc4)c3)C2)cc1OC (centres undefined)
inactive: HCT-15 colon 83.8% | HT29 colon 70.5% | SNB-75 CNS 90.6% | SNB-19 CNS 88.1% | U251 CNS 92.4% | PC-3 prostate 98% | SK-MEL-5 melanoma 94.1% | UACC-62 melanoma 81.8% | SK-MEL-28 melanoma 115% | SK-MEL-2 melanoma 94.1% | EKVX NSCLC 92.4% | SN12C renal 104% | TK-10 renal 125% | ACHN renal 110% | CAKI-1 renal 76.7% | A498 renal 101% | CCRF-CEM leukemia 106% | MOLT-4 leukemia 97%

COc1ccc(-c2cc(C(=O)NCc3ccccc3)nn2-c2ccc(S(C)(=O)=O)cc2)cc1OC
active: MOLT-4 leukemia -4.09%
inactive: HCT-15 colon 108% | HT29 colon 102% | SNB-75 CNS 62.5% | SNB-19 CNS 95.2% | U251 CNS 99.2% | PC-3 prostate 110% | SK-MEL-5 melanoma 97.1% | UACC-62 melanoma 111% | SK-MEL-28 melanoma 134% | SK-MEL-2 melanoma 119% | EKVX NSCLC 97.5% | SN12C renal 88.1% | UO-31 renal 77% | TK-10 renal 106% | A498 renal 99.9% | CCRF-CEM leukemia 101%

Cc1cc(N=C2NC(=O)CS2)n[nH]1
inactive: HCT-15 colon 104% | HT29 colon 114% | SNB-75 CNS 107% | SNB-19 CNS 103% | U251 CNS 110% | PC-3 prostate 100% | UACC-62 melanoma 93.5% | LOX IMVI melanoma 94.6% | SK-MEL-28 melanoma 108% | SK-MEL-2 melanoma 98.7% | EKVX NSCLC 72.7% | SN12C renal 101% | UO-31 renal 79.3% | TK-10 renal 108% | ACHN renal 102% | CAKI-1 renal 95.9% | A498 renal 124%

O=C1c2c(c3c4cc(F)ccc4oc3c3[nH]c4ccc(Br)cc4c23)C(=O)N1O
active: SNB-75 CNS -13.7% | SK-MEL-5 melanoma 6.06% | SK-MEL-2 melanoma 5.56% | UO-31 renal 9.04% | CCRF-CEM leukemia 9.46% | MOLT-4 leukemia 7.83%
inactive: HCT-15 colon 48.1% | HT29 colon 68.6% | SNB-19 CNS 14.2% | U251 CNS 18.5% | PC-3 prostate 20.2% | UACC-62 melanoma 18.6% | SK-MEL-28 melanoma 43.6% | EKVX NSCLC 76.5% | SN12C renal 19.2% | TK-10 renal 137% | CAKI-1 renal 21.9% | A498 renal 119%
